{"source": "paper PMC8384837", "about": "“Expanding the binding specificity for RNA recognition by a PUF domain”", "assay_in_all_cases": "yeast three-hybrid, YBZ-1, SC-Leu-His + 0.5 mM 3-AT, 4 days", "conditions_in_all_cases": "tags: N-Gal4 AD-HA kept; label: inside an RPR1-promoter hybrid RNA with tandem MS2 sites; ssRNA", "key": {"PUM1 PUF domain R5-SRL": {"biological_target": "PUM1 PUF domain R5-SRL (Homo sapiens, UniProt Q14671 828-1176, C1007S;Q1011L)", "how_it_was_run": "(§1)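 Each repeat of the Pumilio-1 PUF domain was randomized at its three base-contacting residues, and these libraries were co-expressed from a centromeric plasmid with matching RNA elements in strain YBZ-1. After four days on SC-Leu (input) or SC-Leu-His + 0.5 mM 3-AT (selection), the repeat regions were PCR-amplified and Illumina-sequenced. The interaction score compares variant frequency between input and selection as a log change, computed in log2 with a pseudocount of 1 for absent variants.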"}, "PUM1 PUF domain R8-RWQ": {"biological_target": "PUM1 PUF domain R8-RWQ (Homo sapiens, UniProt Q14671 828-1176, N1122R;Y1123W)", "how_it_was_run": "as §1"}, "PUM1 PUF domain R8-IYV": {"biological_target": "PUM1 PUF domain R8-IYV (Homo sapiens, UniProt Q14671 828-1176, N1122I;Q1126V)", "how_it_was_run": "as §1"}, "PUM1 PUF domain R8-MYR": {"biological_target": "PUM1 PUF domain R8-MYR (Homo sapiens, UniProt Q14671 828-1176, N1122M;Q1126R)", "how_it_was_run": "as §1"}, "PUM1 PUF domain R1-HLR": {"biological_target": "PUM1 PUF domain R1-HLR (Homo sapiens, UniProt Q14671 828-1176, S863H;R864L;Q867R)", "how_it_was_run": "as §1"}, "PUM1 PUF domain R3-VCE": {"biological_target": "PUM1 PUF domain R3-VCE (Homo sapiens, UniProt Q14671 828-1176, C935V;R936C;Q939E)", "how_it_was_run": "as §1"}, "PUM1 PUF domain R4-EWG": {"biological_target": "PUM1 PUF domain R4-EWG (Homo sapiens, UniProt Q14671 828-1176, N971E;H972W;Q975G)", "how_it_was_run": "as §1"}, "PUM1 PUF domain R6-LWR": {"biological_target": "T1, PUM1 PUF domain R6-LWR (Homo sapiens, UniProt Q14671 828-1176, N1043L;Y1044W;Q1047R)", "T1 sequence": "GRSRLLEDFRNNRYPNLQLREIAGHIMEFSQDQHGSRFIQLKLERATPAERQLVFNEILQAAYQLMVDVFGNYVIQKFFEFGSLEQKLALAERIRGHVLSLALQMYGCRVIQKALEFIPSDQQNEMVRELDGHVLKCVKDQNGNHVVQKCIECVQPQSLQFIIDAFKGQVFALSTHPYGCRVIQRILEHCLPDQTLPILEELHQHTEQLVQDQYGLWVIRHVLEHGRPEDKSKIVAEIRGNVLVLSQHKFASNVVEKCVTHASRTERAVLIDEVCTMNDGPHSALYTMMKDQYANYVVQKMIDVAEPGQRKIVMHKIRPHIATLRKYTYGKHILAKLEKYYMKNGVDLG", "how_it_was_run": "as §1"}, "PUM1 PUF domain R8-SWK": {"biological_target": "PUM1 PUF domain R8-SWK (Homo sapiens, UniProt Q14671 828-1176, N1122S;Y1123W;Q1126K)", "how_it_was_run": "as §1"}, "PUM1 PUF domain R3-GWF": {"biological_target": "PUM1 PUF domain R3-GWF (Homo sapiens, UniProt Q14671 828-1176, C935G;R936W;Q939F)", "how_it_was_run": "as §1"}}}
{"sequence": "GGCUAGAACUAGUGGAUCCCCCGGCGCCCGGCGGCUCGAGCCCGGGUAAGUGUUAAUAGUCUGCAUGCCGCCGGGCGCCAUGCCUGCAGGUCGACUCUAGAAAACAUG", "values": [{"measurement": "binding signal", "setting": "PUM1 PUF domain R5-SRL", "value": "2.41 log2 enrichment (interaction score)"}]}
{"sequence": "GGCUAGAACUAGUGGAUCCCCCGGCGCCCGGCGGCUCGAGCCCGGGUAAGCGUAAAUAGUCUGCAUGCCGCCGGGCGCCAUGCCUGCAGGUCGACUCUAGAAAACAUG", "values": [{"measurement": "binding signal", "setting": "PUM1 PUF domain R8-RWQ", "value": "5.71 log2 enrichment (interaction score)"}, {"measurement": "binding signal", "setting": "PUM1 PUF domain R8-IYV", "value": "2.44 log2 enrichment (interaction score)"}, {"measurement": "binding signal", "setting": "PUM1 PUF domain R8-MYR", "value": "4.58 log2 enrichment (interaction score)"}]}
{"sequence": "GGCUAGAACUAGUGGAUCCCCCGGCGCCCGGCGGCUCGAGCCCGGGUAAGUGUAAAUCGUCUGCAUGCCGCCGGGCGCCAUGCCUGCAGGUCGACUCUAGAAAACAUG", "values": [{"measurement": "binding signal", "setting": "PUM1 PUF domain R1-HLR", "value": "3.24 log2 enrichment (interaction score)"}]}
{"sequence": "GGCUAGAACUAGUGGAUCCCCCGGCGCCCGGCGGCUCGAGCCCGGGUAAGUGUAAAUAGUCUGCAUGCCGCCGGGCGCCAUGCCUGCAGGUCGACUCUAGAAAACAUG", "values": [{"measurement": "binding signal", "setting": "PUM1 PUF domain R8-RWQ", "value": "6.33 log2 enrichment (interaction score)"}, {"measurement": "binding signal", "setting": "PUM1 PUF domain R5-SRL", "value": "3.16 log2 enrichment (interaction score)"}, {"measurement": "binding signal", "setting": "PUM1 PUF domain R3-VCE", "value": "2.11 log2 enrichment (interaction score)"}, {"measurement": "binding signal", "setting": "PUM1 PUF domain R4-EWG", "value": "3.6 log2 enrichment (interaction score)"}, {"measurement": "binding signal", "setting": "PUM1 PUF domain R6-LWR", "value": "5.05 log2 enrichment (interaction score)"}, {"measurement": "binding signal", "setting": "PUM1 PUF domain R8-SWK", "value": "5.34 log2 enrichment (interaction score)"}, {"measurement": "binding signal", "setting": "PUM1 PUF domain R8-IYV", "value": "2.36 log2 enrichment (interaction score)"}, {"measurement": "binding signal", "setting": "PUM1 PUF domain R8-MYR", "value": "4.65 log2 enrichment (interaction score)"}, {"measurement": "binding signal", "setting": "PUM1 PUF domain R3-GWF", "value": "5.35 log2 enrichment (interaction score)"}]}
{"sequence": "GGCUAGAACUAGUGGAUCCCCCGGCGCCCGGCGGCUCGAGCCCGGGUAAGUGUACAUAGUCUGCAUGCCGCCGGGCGCCAUGCCUGCAGGUCGACUCUAGAAAACAUG", "values": [{"measurement": "binding signal", "setting": "PUM1 PUF domain R4-EWG", "value": "1.12 log2 enrichment (interaction score)"}]}
{"sequence": "GGCUAGAACUAGUGGAUCCCCCGGCGCCCGGCGGCUCGAGCCCGGGUAAGUGUAAGUAGUCUGCAUGCCGCCGGGCGCCAUGCCUGCAGGUCGACUCUAGAAAACAUG", "values": [{"measurement": "binding signal", "setting": "PUM1 PUF domain R3-VCE", "value": "3.08 log2 enrichment (interaction score)"}]}
{"sequence": "GGCUAGAACUAGUGGAUCCCCCGGCGCCCGGCGGCUCGAGCCCGGGUAAGUGUAAAUUGUCUGCAUGCCGCCGGGCGCCAUGCCUGCAGGUCGACUCUAGAAAACAUG", "values": [{"measurement": "binding signal", "setting": "PUM1 PUF domain R1-HLR", "value": "2.68 log2 enrichment (interaction score)"}]}
